Test results from PubChem BioAssay AID1789 (The Scripps Research Institute Molecular Screening Center, 2009).
Values joined by “and” are separate entries in the source; they are usually repeats but may differ in a detail not shown here. Equal values may be shown once. Among all 290,000 compounds or so, about 2,700 (0.93%) were called active.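 Rule for the calls: active = inhibition above the screen-wide mean plus 3 SD, computed separately per campaign (cut at about 16% in these data); inactive = the rest.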 Only a selection was taken, and actives are over-represented in it overall.

system: Heat shock protein HSP 90 (rabbit reticulocyte lysate; luciferase refolding); assay: inhibitors of HSP90 chaperone activity – cell lysate, luminescence, primary screen (AID 1789); conditions: 3 h, at 5.6 µM, active compounds read high;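 note: 0% = DMSO wells and 100% = 60 µM geldanamycin wells; inhibitors lower the luminescence because luciferase stays unfolded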

inhibition, active:
c1ccc(-c2ccc3c(c2)NC(C2Nc4cc(-c5ccccc5)ccc4O2)O3)cc1 (stereo not drawn) 52.5%
O=C(Cn1c[n+](CC(=O)c2ccc([N+](=O)[O-])cc2)cn1)c1ccc([N+](=O)[O-])cc1 17.4% and 20.8%
Cc1ccc(-n2c(SCC(=O)Nc3ncc(Cl)cc3Cl)nc3ccccc32)cc1 19.5%
COc1cc(CNC2CCCCC2)c(Br)cc1OC1CCCC1 35.2%
COc1ccc(Nc2ncnc3ccc(Br)cc23)c(OC)c1 35.7%
Cc1ccc(-c2cn3cc(C)ccc3n2)cc1 84.1%
CCOC(=O)C1=C(c2ccc(OC)cc2)C(=O)c2ccccc2C1=O 87.2%
CCOc1ccc(N/C=C/C(=O)c2ccccc2)cc1 51%
Cc1nc(NC(=O)c2cccc(Cl)c2)sc1-c1csc(Nc2cccc(Cl)c2)n1 67.3%
Cn1c(-c2ccco2)nc2cc3ccccc3cc21 37.7%
O=C(O)c1cccc(N=NN2CCCCCC2)c1 37.5%
Cc1cccc(NC(=O)/C=C/c2ccc3c(c2)OCO3)n1 22.8%

inhibition, inactive:
O=C(O)CCC(=O)Nc1ccc(OCC2CCCO2)cc1 (stereo not drawn) 1.1%
CC(=O)c1ccc(S(=O)(=O)N(C)CCCC(=O)N(C)Cc2ccccc2F)cc1 0.72%
Cc1ccc(-c2cc(N)on2)cc1 3.55%
CCOC(=O)c1c(-c2ccc(C)cc2)csc1/N=C(\C)C1=C(O)c2ccccc2C1=O -2.27%
O=Cc1c(Nc2ccccc2Cl)nc2ccccn2c1=O 0.05%
Cc1ccc2c(=O)cc(C(=O)NCCc3ccc(S(N)(=O)=O)cc3)oc2c1C 0.5%
COCC1CCCN(C(=O)c2ccc3oc(C(C)C)nc3c2)C1 (stereo not drawn) 2.21%
CC1CC(C)CN(CCCNC(=O)Cn2ncc3c([nH]c4ccccc43)c2=O)C1 (stereo not drawn) 2.52%
O=C(CCCc1ccccc1)NCc1ccccc1 -2.48%
S=c1[nH]nc(/C=C/c2ccccc2)o1 -3.77%
CC(NC(=O)c1ccco1)c1ccc2c(c1)OCO2 (stereo not drawn) -2.76%
CCOC(=O)C1=C(c2ccccc2)NC(=S)NC1c1ccc(Cl)cc1 (stereo not drawn) 2.24%
COc1ccc(C(C(=O)NC2CCCC2)N(CCCO)C(=O)Cn2nnc(-c3ccc(C)o3)n2)cc1 (stereo not drawn) -2.61%
O=C1CCC(C(=O)N2CCC(O)(c3ccccc3)CC2)CN1CCc1ccccc1 (stereo not drawn) -4.78%
COc1cc(SC)ccc1C(=O)Nc1cc(C)ccn1 12.1%
CC1CCCCN1CCCNc1ccc(C(CC(N)=O)NC(=O)c2ccccc2)cc1[N+](=O)[O-] (stereo not drawn) -2.66%
CCOC(=O)N1CCC(NC(=O)CCc2ccccc2)CC1 2.73%
Cc1ccc(S(=O)(=O)c2c(N)n(C)c3nc4ccccc4nc23)cc1 -1.87%
COc1ccc(N=Nc2c(-c3ccc(OC)cc3)[nH]oc2=O)cc1 0.28%
CCCOc1ccccc1C(=O)NCCCC(=O)O 1.45%
O=C1CCC(Cc2ccccc2)N1 (stereo not drawn) 0.74%
CC(=O)c1ccc(N2CCN(C(=O)CCc3ccccc3)CC2)cc1 -1.79%
CCN(CCCNC(=O)CCn1c(=O)[nH]c2ccsc2c1=O)c1ccccc1 0.39%
Cc1cccc(C)c1Nc1nnc(SCC(=O)Nc2sccc2C#N)s1 3.59%
COc1ccc(N2CCN(C(=O)c3ccccc3NC(=O)C3=C(C)OCCS3)CC2)cc1 -2.69%
C=CCCC(=O)Nc1nc(C)c(-c2csc(Nc3ccc(Cl)cc3)n2)s1 6.06%
CC(=O)Nc1ccc(-c2nc3ccccc3o2)cc1 2.88%
Cc1ccc2c(N)c(C(=O)c3ccccc3)sc2n1 1.67%
CCCn1nc(NC(=O)C(C)C)c2cc3cc(OC)ccc3nc21 -7.87%
CCn1cc(/C=C(\NC(=O)c2ccc(C)cc2)C(=O)NCCN2CCOCC2)c2ccccc21 3.27%
COc1cc2c(C(=O)O)c(C)n(C)c2c2ccccc12 1.04%
Brc1ccc(-c2nnc(-c3ccccc3)o2)o1 -0.79%
Cc1ccc(-c2nnc(-c3ccc(NC(=O)c4cccs4)cc3)o2)cc1 -1.94%
COc1cc(NC(=O)CSc2ccc(-c3cccnc3)nn2)cc(OC)c1 -0.99%
Cc1cccc(NC(=O)c2cccc(C(=O)Nc3cccc(C)c3C)n2)c1C -2.8%
CCN(CC)S(=O)(=O)c1ccc(-c2cn3ccc(C)cc3n2)cc1 1.15%
O=C(c1ccncc1)c1ccc([N+](=O)[O-])cc1 1.75%
COCC(C)OC(=O)c1c(N)n(CCCN2CCOCC2)c2nc3ccccc3nc12 (stereo not drawn) 4.05%
CCc1ccc(NC(=O)CN2CCC(C(=O)c3ccc(OC)cc3)CC2)cc1 0.9%
C=CCNc1ncnc2ccc(Br)cc12 -3.86%
COc1ccc(CNC(=O)CCn2cccc2)cc1 3.81%
O=C(NCCc1ccccn1)c1ccc(COc2ccccc2)o1 9%
CCOc1ncccc1C(=O)OCc1cn2cc(Cl)ccc2n1 -0.94%
COC(CNC(=O)c1ccc2c(c1)ncn2-c1cc(C)cc(C)c1)OC -2.44%
Cc1ccc(SCC(=O)NNC(=O)c2ccc(S(C)(=O)=O)cc2)cc1 2.29%
O=C(CN1CCN(C(=O)C2CCCO2)CC1)Nc1c(Cl)cccc1Cl (stereo not drawn) -1.9%
